According to ChEMBL document CHEMBL3988442, “University of Dundee, Small-Polar-MMV Screening Library” (2021):
About 13,000 (27%) of roughly 48,000 compounds showed an effect of 50% or more. The list shows a part of the results.

Test system: Wolbachia pipientis
Test: Anti-Wolbachia Cell-Based Screen
Format: functional
Parameters: scale not given: in the data most compounds retested in dose-response had high values
Settings: 5 µM

In order of falling “Percent Effect” value:
1. Nc1cc(-c2cccs2)nn(CC(=O)N2CCc3ccccc32)c1=O  164.1%
2. CC1Cc2ccccc2N1C(=O)Cn1nc(-c2cccs2)ccc1=O (stereo not given)  148.6%
3. CC1Cc2ccccc2N1C(=O)Cn1nc(-c2cccs2)cc(N)c1=O (stereo not given)  146.8%
4. Cn1ccc(CN2CCC(Cc3ccccc3)CC2)cc1=O  141.3%
5. O=C(NC[C@H]1CCCC[C@H]1O)c1cccc2[nH]c(-c3ccco3)nc12  127.5%
6. Cc1ccc(N2CCCC3(COCCN(c4cnccn4)C3)C2)nn1 (stereo not given)  122.4%
7. COc1ncccc1CNC(=O)NC1CCCOc2ccccc21 (stereo not given)  119.2%
8. O=C(NC[C@H]1CCCC[C@H]1O)c1cccc2[nH]c(-c3cccs3)nc12  118.3%
9. COc1ncccc1C(=O)NC1CCOc2ccccc21 (stereo not given)  117.1%
10. O=C(NC[C@H]1CCCC[C@H]1O)c1ccc2nc(-c3ccco3)[nH]c2c1  114.7%
11. Cc1cnc(N2CCCC3(COCCN(c4ccc(C)nn4)C3)C2)nc1 (stereo not given)  111.1%
12. Cc1ccc(N2CCOCC3(CCCN(c4ncc(F)cn4)C3)C2)nn1 (stereo not given)  110.3%
13. CCOc1ncccc1CNC(=O)NC1CCOc2ccccc21 (stereo not given)  109.6%
14. CN(C)c1ccc(-c2cccc(-c3ccn(CCCO)n3)c2)nn1  106.7%
15. Cc1cc(-c2cccc(-c3ccn(CCCO)n3)c2)nc(N(C)C)n1  105.4%
16. CCc1ccc(C2c3nc[nH]c3CCN2Cc2nccn2CC)nc1 (stereo not given)  105%
17. COCCn1ccnc1CN1CCc2[nH]cnc2C1c1cnn(C)c1C (stereo not given)  99.98%
18. CC(C)Oc1ncccc1CNC(=O)NC1CCOc2ccccc21 (stereo not given)  99.58%
19. Cc1nc(N(C)C)nc(-c2cccc(-c3ccn(CCCF)n3)c2)c1C  99.28%
20. Cc1nc(N(C)C)nc(-c2cccc(-c3ccn(CCCO)n3)c2)c1C  91.5%
21. Cc1cnc(-c2cccc(-c3ccn(CCCO)n3)c2)nc1N(C)C  89.78%
22. COCCN(CCOC)Cc1c(C)nc2ccccc2c1O  87.45%
23. Cn1ccc(CN2CCC(OCc3ccccc3)CC2)cc1=O  85.88%
24. COCCn1ccnc1CN1CCc2[nH]cnc2C1c1cccc(O)c1 (stereo not given)  85.01%
25. COCCn1ccnc1CN1CCc2[nH]cnc2C1c1ccccn1 (stereo not given)  80.05%
26. Cn1ccc(CN2CCC(CC(=O)N3CCCC3)CC2)cc1=O  63.9%
27. O=C1CCC(C(=O)N(Cc2ccsc2)CC2CCCO2)=NN1 (stereo not given)  39.45%
28. CSCCCN1C[C@H]2CC[C@@H]1CN(Cc1[nH]cnc1C)C2  27.65%
29. O=C(NCC1CCCCO1)c1ccc(-c2cccs2)[nH]c1=O (stereo not given)  23.71%
30. c1cncc(-c2cccc(-c3ccn(CCN4CCCCC4)n3)c2)c1  18.24%
31. CC(=O)Nc1ccc(CN2CCc3[nH]cnc3C2c2nccn2C)cc1 (stereo not given)  16.2%
32. O=C(Cn1nc(-c2cccs2)ccc1=O)N1CCCCCC1  16.15%
33. COc1ncccc1C(=O)NCC1Cc2ccccc2O1 (stereo not given)  13.43%
34. CC(C)Oc1ncccc1CNC(=O)N1CCOCC1  12.39%
35. O=C(CN1CC(c2nc(-c3cccs3)no2)C1)NCC1CCCO1.O=C(O)C(=O)O (stereo not given)  11.99%
36. c1cc(-c2cnccn2)cc(-c2ccn(CCN3CCCCC3)n2)c1  11.58%
37. CN(C)[C@H]1CCCCN(Cc2ccccc2Cn2cccn2)C1  11.28%
38. CC(=O)c1cc(CN2C[C@H]3CC[C@@H]2CN(S(C)(=O)=O)C3)cs1  11.24%
39. O=C(NCc1ccccn1)NC1CCOc2ccccc21 (stereo not given)  10.12%
40. COCCN(Cc1ccccc1)Cc1csc(-c2ncccn2)n1  9.824%
41. O=C(c1csnn1)N1CCc2ccccc21  9.308%
42. Cc1oc(NC(=O)C(C)N2CCN(C(=O)C3CC3)CC2)c(C#N)c1C (stereo not given)  9.3%
43. COc1cccc(-c2n[nH]cc2CNCC2CCS(=O)(=O)C2)c1 (stereo not given)  9.215%
44. COCCN1CCN(CCCS(=O)(=O)c2ccccc2)CC1C (stereo not given)  8.957%
45. Cc1cnc(C)c(-c2cccc(-c3ccn(CCN4CCCC4)n3)c2)n1  7.439%
46. CCCNC(=O)c1ccc(-c2ccco2)[nH]c1=O  7.034%
47. COc1ncccc1NC(=O)NC1CCOc2ccccc21 (stereo not given)  7.033%
48. Cc1cc(C)nc(N2CCN(C(=O)c3ccc(C4CCCO4)s3)CC2)n1 (stereo not given)  6.831%
49. CCOC(C)C(=O)NS(=O)(=O)c1cccc2cc(C)cnc12 (stereo not given)  6.301%
50. O=c1ccc(-c2cccs2)nn1CN1CCCCCC1  6.119%
51. Cc1c(C2c3nc[nH]c3CCN2CCOCc2ccccc2)cnn1C (stereo not given)  5.205%
52. Cn1ccc(CN2CCC(OCCc3ccccc3)CC2)cc1=O  4.919%
53. Cc1cc(CS(=O)(=O)CC(=O)N2c3ccccc3CC2C)no1 (stereo not given)  4.378%
54. Cn1nc(C(=O)N2CCC(Oc3ccc(C#N)cn3)CC2)ccc1=O  4.281%
55. COc1ncccc1CNC(=O)NC1CCOc2ccccc21 (stereo not given)  3.95%
56. Cn1ccnc1C1c2nc[nH]c2CCN1Cc1cccnc1 (stereo not given)  3.917%
57. O=C(NCC1CCCCO1)c1ccc(-c2ccco2)[nH]c1=O (stereo not given)  3.575%
58. Cc1sc(-c2ccco2)nc1C(=O)NCC1CCOC1 (stereo not given)  3.177%
59. CCc1nc(N2CCCC(CO)(CCOC)C2)ncc1C (stereo not given)  2.131%
60. c1cc(-c2cnccn2)cc(-c2ccn(CCN3CCCC3)n2)c1  1.985%
61. Cn1ccc(CN2CCC(c3ccccc3)CC2)cc1=O  1.288%
62. Cc1ccc(-n2cc(C)cn2)c(NC(=O)NC2(C)CCOC2)c1 (stereo not given)  1.139%
63. COCCN(C/C=C/c1ccccc1)Cc1[nH]cnc1C  0.6053%
64. Cc1ccc(-c2cc(N)c(=O)n(CC(=O)NCC3CC3)n2)s1  -0.7868%
65. c1ccc(COCCN2CCc3[nH]cnc3C2c2ccco2)cc1 (stereo not given)  -0.996%
66. Cc1cc(CC(C)NC(=O)c2cccc(CC3CCNCC3)c2)[nH]n1 (stereo not given)  -1.026%
67. CCS(=O)(=O)N1CCCC2(COCCN(c3cnccn3)C2)C1.O=C(O)C(F)(F)F (stereo not given)  -1.156%
68. CN(C)CCCn1ccc(-c2cccc(-c3ccccn3)c2)n1  -1.271%
69. Cc1cnc(N2CCC3(CCCN(c4ccc(C)nn4)C3)C2)nc1 (stereo not given)  -1.521%
70. CCCn1ccnc1CN1CCc2[nH]cnc2C1Cc1ccccc1 (stereo not given)  -1.947%
71. CN(C)CC1CN(CC(=O)N2CCc3ccccc32)CCO1 (stereo not given)  -2.513%
72. c1cc(-c2cnccn2)cc(-c2ccn(CCCN3CCCCC3)n2)c1  -2.928%
73. Cc1ccc2[nH]c(CN(C)Cc3ccccc3C(=O)O)nc2c1  -3.287%
74. CC(C)Oc1ccc(C(=O)Nc2nncs2)cn1  -3.461%
75. NC(=O)c1ccc(N2CCCCC2)c(NC(=O)c2ccc(F)cc2F)c1  -3.643%
76. Cc1noc(C)c1NC(=O)Cn1cc(Br)ccc1=O  -4.213%
77. Cn1ccc(CN2CCC(NC(=O)Cc3ccccc3)CC2)cc1=O  -4.576%
78. COc1ncccc1CN1CCc2[nH]cnc2C1CCSC (stereo not given)  -5.01%
79. O=C1CCC2(CCOC2)CN1Cc1nc2ccc(Cl)cc2[nH]1 (stereo not given)  -5.094%
80. CC(C)(CN)NS(=O)(=O)c1c(F)cccc1F.Cl  -5.219%
81. NS(=O)(=O)c1ccc(CC(=O)N2CCCC(n3cccn3)C2)cc1 (stereo not given)  -6.435%
82. COC1CCN(c2cc(C(C)C)nc3ccnn23)C1 (stereo not given)  -6.556%
83. CC(C)(C)c1oc(C(N)=O)cc1CN1CCCCC(N)C1 (stereo not given)  -6.99%
84. N#Cc1cn(CCN2CCc3ccccc3C2)c(=O)[nH]c1=O  -7.012%
85. Cc1sc(-c2ccco2)nc1C(=O)N(CC(N)=O)C1CCCC1  -7.156%
86. O=S(=O)(c1c(Cl)nc2sccn12)N1CCCC2(CCNC2)C1 (stereo not given)  -7.424%
87. C[C@@H]1CN(C2CCN(Cc3cnc(-c4cccs4)nc3)CC2)C[C@H](C)O1  -8.003%
88. Cc1cnc(N2CCC(c3ccccc3)CC2)nc1-c1ccnn1C  -8.504%
89. CCn1ncnc1CN1CCc2[nH]cnc2C1c1ccccn1 (stereo not given)  -9.23%
90. COc1ccc(N2CCOCC3(CCCN(c4cnccn4)C3)C2)cc1 (stereo not given)  -9.239%
91. Fc1cnc(N2CCOCC3(CCCN(c4cnccn4)C3)C2)nc1 (stereo not given)  -10.42%
92. CCOC(C)c1nc(Cn2cc(C)cn2)cs1 (stereo not given)  -10.7%
93. CC(C)Oc1ncccc1CNC(=O)N1CCC1c1ccccc1 (stereo not given)  -10.96%
94. Fc1cnc(N2CCOCC3(CCCN(c4nncs4)C3)C2)nc1 (stereo not given)  -12.3%
95. COc1ncccc1CNC(=O)N(Cc1ccccc1F)C1CC1  -13.4%
96. Cc1ccc(Oc2ncccc2CNC(=O)NC2CCCCC2)cn1  -14.6%
97. Cn1ccc(CN2CCC(NC(=O)NC3CCCCC3)CC2)cc1=O  -14.97%
98. CNC(=O)c1cccnc1NCc1ccc(Cn2ccnc2)cc1  -15.36%
99. Cn1c(CN2CCC(OCc3cccnc3)CC2)cc2ccccc21  -15.6%
100. CCn1ccnc1CN1CCN(Cc2ccc(C#N)cc2)CC1  -17.04%
101. COc1ccc(-c2cccc(-c3ccn(CCN(C)C)n3)c2)nn1  -17.53%
102. Cc1ccc2c(c1)C(NCc1nccn1Cc1ccccc1)CCCO2 (stereo not given)  -18.78%
103. COc1ccc(-c2cccc(-c3ccn(CCCN(C)C)n3)c2)nn1  -20.49%
104. OC1(c2cn(C3CCN(C4CCSC4)CC3)nn2)CCCC1 (stereo not given)  -22.68%
105. CN(C)CCCn1ccc(-c2cccc(-c3cncnc3)c2)n1  -27.48%
